In PubChem BioAssay AID1851 (National Center for Advancing Translational Sciences (NCATS), 2009):
In all, about 16,000 compounds went through this assay and about 5,700 (36%) were called active. Inconclusive results (about 24%) are left out. Some of the results follow. A number with no mark means an inactive call. Calls come from the whole dose curve; as a rule, active = well fitted curve in the direction sought with a large enough effect; inconclusive = small, poorly fitted or top-dose-only effect, or effect the other way; inactive = no such curve, though single readings can be large or run the other way.
% is set by controls: 0 for no effect and ±100 for the full control effect.

What follows are molecules tested against Cytochrome P450 1A2 (Homo sapiens) (UniProt P05177) (assay: Cytochrome panel assay with activity outcomes). Details: recombinant CYP, pro-luciferin dealkylation, luminescence, p450-cyp1a2; series mostly up to 57.1 µM; activity, negative = inhibition: at the top concentration.
Chain of Cytochrome P450 1A2 (Homo sapiens) (P05177 whole entry, looked up): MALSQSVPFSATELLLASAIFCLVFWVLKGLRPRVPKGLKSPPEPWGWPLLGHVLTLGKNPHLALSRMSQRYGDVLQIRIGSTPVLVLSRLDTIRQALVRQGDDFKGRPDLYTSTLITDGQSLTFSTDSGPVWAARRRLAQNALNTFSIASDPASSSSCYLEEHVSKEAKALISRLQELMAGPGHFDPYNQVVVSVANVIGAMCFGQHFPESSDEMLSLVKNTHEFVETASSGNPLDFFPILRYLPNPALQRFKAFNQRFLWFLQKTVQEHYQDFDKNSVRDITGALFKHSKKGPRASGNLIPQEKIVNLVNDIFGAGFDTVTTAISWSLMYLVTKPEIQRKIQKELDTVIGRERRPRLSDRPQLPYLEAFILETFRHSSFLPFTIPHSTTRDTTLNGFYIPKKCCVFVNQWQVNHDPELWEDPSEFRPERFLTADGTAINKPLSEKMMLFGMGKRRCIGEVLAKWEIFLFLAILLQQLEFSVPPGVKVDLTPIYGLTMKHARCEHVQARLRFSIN
Work on COC(=O)C/C=C\[C@@H](C)[C@@H]1C=C[C@H](OC(C)=O)[C@H](COC(C)=O)O1 yielded an activity, negative = inhibition of -1.57% [at 11.4 µM]. For Cc1cc(C(=O)CSC(=S)SC(C)(C)C)ccc1Cl, the AC50 was 1580 nM (active). O=C(c1cccc(F)c1)N1CCC2(CCN(Cc3nccs3)CC2)CC1 was tested, and the AC50 was 1580 nM (active). For COc1ccc(CNc2ncncc2-c2ccccc2C(F)(F)F)c(OC)c1, the AC50 was 15800 nM (active). For COc1ccc(CNC(=O)C2CSC(=O)C2)cc1 (stereo not given), the “activity, negative = inhibition” value was -0.484%. With CCOc1ccc(C(=O)Nc2cnn(Cc3ccc(Cl)c(Cl)c3)c2)cc1 the AC50 was 10000 nM (active). With C1CCN(CC[C@@H]2CCCCN2)CC1 the activity, negative = inhibition was -7.33% [at 11.4 µM]. COC(=O)c1ccc(Cl)c(NC(=O)c2ccc(-c3ccccc3)cc2)c1 was tested, and the “activity, negative = inhibition” value was -27%. Cc1ccc(-n2nnnc2-c2cnc3ccc(Cl)cc3c2-c2ccccc2)cc1 was tested, and the “activity, negative = inhibition” value was -12.6%. For COc1ccc(-c2nc(-c3ccccc3)c(-c3cc([N+](=O)[O-])ccc3C)[nH]2)cc1O, the AC50 was 14100 nM (active). In the case of O=C(O)[C@H]1C[C@H](C(=O)O)N1, the “activity, negative = inhibition” value is reported as -1.37%. For Cc1[nH]n(C(C)(C)C)c(=O)c1Sc1ccc(Cl)cc1, the “activity, negative = inhibition” value was -0.437%. For CC(=O)c1nnn(-c2nc(N)nc(N(c3ccccc3)c3ccccc3)n2)c1C, the AC50 was 22400 nM (active). N=c1ccn2c(n1)O[C@H]1[C@@H](OP(=O)(O)O)[C@H](CO)O[C@H]12 was tested, and the activity, negative = inhibition was -3.14% [at 2.29 µM]. In the case of O=[N+]([O-])c1cccc(-c2nc(-c3cccs3)c(-c3cccs3)[nH]2)c1, the AC50 is reported as 1000 nM (active). CN1C(=O)OC(C)(C)C1=O showed an activity, negative = inhibition of -1.91% [at 25.6 µM]. For Cc1nn(Cc2c(F)c(F)c(F)c(F)c2F)c(C)c1NC(=O)c1c(-c2ccccc2)nn(-c2ccccc2)c1C, the “activity, negative = inhibition” value was 2.23%. S=C1N[C@H](c2ccccc2)N[C@H](c2ccccc2)S1 was tested, and the AC50 was 3160 nM (active). For Nc1cccc2cnccc12, the AC50 was 12600 nM (active). In the case of CCOc1ccc(-c2cc(CCCC(=O)NCCc3ccc(OC)c(OC)c3OC)no2)cc1, the AC50 is reported as 63.1 nM (active). With CN(C)N1C(N)=C(C#N)C(c2cccnc2)C2=C1CC(C)(C)CC2=O (stereo not given) the “activity, negative = inhibition” value was -4.23%. In the case of CCc1ccc(Nc2ncccc2C#N)cc1, the AC50 is reported as 1260 nM (active). For CN(C)Cc1ccccc1-c1nc(NC2CC2)c2ccccc2n1, the AC50 was 5010 nM (active). For O=[N+]([O-])c1cccc(-c2nc(-c3ccccc3)c(-c3cccs3)[nH]2)c1, the AC50 was 2510 nM (active). Nc1cc(Cl)nc(N/N=C/c2ccccc2[N+](=O)[O-])n1 was tested, and the AC50 was 2000 nM (active).
